Sampled rows, rich in hits. Any-hit rate of the full collection: about 0.81%.
TbPYK inhibitor: T. brucei pyruvate kinase inhibition; Q57TT1; TbPYK enzyme, Kinase-Glo Plus ATP luminescence, 45 min; Potency, µM (top dose mostly 76.8 µM), without a hit: at the top dose activity, negative = inhibition, most hits filed as inhibitors; 410,000 tested, 0.12% active; AID 624173; further: on the % scale 0 is the no-effect control and ±100 the full control effect; nearly all actives have a fitted effect of over 50% in size
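Quantitative HTS: titrated library compounds versus trypanosomal pyruvate kinase in TEA buffer (pH 7.2) containing KCl, MgCl2, BSA and Tween-20. Reactions were initiated with ADP, 130 uM final. Kinase-Glo Plus luminescence was read after 45 min at RT.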
RE007 growth inh: less growth of the S. pombe RE007 Vpr strain | S. pombe RE007 Vpr strain, BacTiter-Glo ATP luminescence, 24 h | Potency, µM (doses to about 92.2 µM), for the others: top-dose activity change, negative = less growth, usual class: inhibitors | 360,000 tested, 0.21% active | AID 651644; active means well fitted falling curve with a large enough effect; inconclusive means small, poorly fitted or top-dose-only effect; inactive means no such curve, though single readings can be large or run the other way; further: on the % scale 0 is the no-effect control and ±100 the full control effect; nearly all actives have a fitted effect of over 50% in size
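Fission yeast strain RE007, carrying one chromosomally integrated HIV-1 vpr copy, was seeded at OD 0.01 in PMG+AL medium with 23 nL pinned compound. After 24 h at 30 °C and 99% humidity, viability was read by BacTiter-Glo luminescence.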
AMA1-RON2 inh: disrupts binding of P. falciparum AMA1 to RON2 | Potency, µM (highest dose often 58.2 µM), inactives show at the top dose activity change, negative = inhibition, actives largely listed as inhibitors | AlphaScreen AMA1-biotinylated RON2 peptide binding | 360,000 tested, 0.2% active;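 further: 0% = vehicle wells and -100% = peptide control; nearly all actives have a fitted effect of over 45% in size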
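AMA1 (3D7) with his tag at 25 nM final met compounds first, then biotinylated RON2 peptide at 25 nM; detection used donor plus acceptor beads, 10 µg/mL apiece, read by AlphaScreen after 30 min at room temperature.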
SARS PLpro yeast: inhibitors of SARS-CoV papain-like protease in yeast; S. cerevisiae expressing SARS-CoV PLpro, growth rescue; Potency, µM (doses to about 32.9 µM), without a hit: at the highest dose activity, positive = growth rescue, actives largely listed as activators; 330,000 tested, 0.19% active; AID 485353; calls by dose curve; further: 0% is about no effect; nearly all actives have a fitted effect of over 55% in size
LmPK inh: inhibitors of Leishmania mexicana pyruvate kinase. Q27686. purified LmPK, Kinase-Glo ATP luminescence, 1 h. Potency, µM (top dose mostly 57.5 µM), without a hit: at the top dose activity change, negative = inhibition, usual class: inhibitors. 290,000 tested, 0.37% active. AID 1721; further: on the % scale 0 is the no-effect control and ±100 the full control effect
Target sequence (Q27686 whole entry, looked up): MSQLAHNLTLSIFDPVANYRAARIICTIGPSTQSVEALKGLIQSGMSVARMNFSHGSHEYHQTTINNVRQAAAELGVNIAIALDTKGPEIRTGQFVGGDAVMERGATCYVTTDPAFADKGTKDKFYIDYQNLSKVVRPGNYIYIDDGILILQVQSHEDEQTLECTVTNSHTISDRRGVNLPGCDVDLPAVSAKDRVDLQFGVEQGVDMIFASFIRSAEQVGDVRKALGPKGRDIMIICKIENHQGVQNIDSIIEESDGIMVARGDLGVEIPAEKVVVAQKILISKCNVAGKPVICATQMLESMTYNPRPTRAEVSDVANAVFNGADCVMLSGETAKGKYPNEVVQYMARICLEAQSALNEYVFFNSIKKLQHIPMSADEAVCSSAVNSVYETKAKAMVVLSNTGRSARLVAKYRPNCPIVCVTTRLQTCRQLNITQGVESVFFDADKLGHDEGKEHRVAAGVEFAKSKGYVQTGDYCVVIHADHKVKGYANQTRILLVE
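In 50 mM imidazole pH 7.2 with 7 mM MgCl2, LmPK (0.1 nM) turned over PEP (0.5 mM) and ADP (0.1 mM) for 1 h at room temperature. Luciferase read-out of ATP.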
Active calls of the source: *; ? = inconclusive; . = not tested or not shown; [ ] = dose if it differs, or a comment. Unless noted, the call rests on the fitted dose curve; in most records, active means well fitted curve in the direction sought with a large enough effect; inconclusive means small, poorly fitted or top-dose-only effect, or another doubt; inactive means no such curve, though single readings can be large; an effect the other way counts as inactive or inconclusive. Potency means the concentration at half of the fitted maximal effect.

SMILES	TbPYK inhibitor	RE007 growth inh	AMA1-RON2 inh	SARS PLpro yeast	LmPK inh
CC(C)n1c(-c2ccc(N(C)C)cc2)nc2ccccc21	-15%	-21%	?	1%	-8%
CN1CC(C(=O)c2ccccc2)C(c2ccccc2)C1 (configuration not stated)	-3%	0%	-7%	-1%	2%
COc1cc(NC(=O)c2cc(-c3ccco3)on2)cc(OC)c1OC	6%	-5%	15%	-8%	-3%
O=C(N/N=C/c1cccs1)c1n[nH]c2c1CCC2	-18%	-1%	39%	6%	25µM*
O=[N+]([O-])c1cccc(CN2CCC(Cc3ccccc3)CC2)c1	22%	-7%	?	2%	2%
O=c1c2ccccc2cnn1Cc1n[nH]c(=S)n1-c1cc(Cl)cc(Cl)c1	6.3µM*	2%	38%	12%	-25%
CN(C)c1c([N+](=O)[O-])cc(N2C(=O)C=CC2=O)cc1[N+](=O)[O-]	7.9µM*	27%	4%	.	.
CCOc1ccc(NC(=O)CSc2ccc(-c3ccccn3)nn2)cc1	-2%	-5%	-28%	7.9µM*	1%
Cc1cc(C)c(NC(=O)/C=C\C(=O)O)c([N+](=O)[O-])c1	-13%	32µM*	13%	-28%	2%
S=C(Nc1ccccc1)Nc1nc2ccccc2n1CCOc1ccc(Br)cc1	-5%	4%	-16%	?	-1%
NC(=O)[C@@H]1CCCN1C(=O)[C@H](Cc1cnc[nH]1)NC(=O)[C@@H]1CCC(=O)N1	7%	.	.	.	.
N#Cc1c2n(c3c(=S)nc[nH]c13)CCCCC2	?	-1%	-6%	0%	22µM*
Cc1ccc(N=N/C(=C\O)C(=O)c2ccncc2)cc1	0%	20µM*	-4%	-12%	10%
COC(=O)c1cccc(N2CCCC2=O)c1	-1%	0%	9%	-2%	0%
CCOc1ccc(N2C(=O)CC(SCc3nc4ccccc4[nH]3)C2=O)cc1 (configuration not stated)	5%	10µM*	49%	-7%	2%
CCCCn1c(-c2csc3c2CCC(C)C3)n[nH]c1=S (configuration not stated)	?	-15%	11%	-31%	18µM*
COc1ccc2c(c1)CCc1c-2nc2ccccc2c1N1CCOCC1	-3%	-14%	9%	-1%	-2%
S=c1[nH]nc(CSCc2ccccc2Cl)n1-c1ccccc1	.	6%[3.69 µM]	-6%	-9%	13µM*
CC1Cc2ccccc2N1Cc1ccc([N+](=O)[O-])cc1 (configuration not stated)	3%	-10%	11µM*	-8%	0%
CC(C)Cn1c(-c2nn(C)cc2Cl)n[nH]c1=S	?	11%	0%	1%	13µM*
CCSC1(SCC)N=C(N)C2(C#N)C(c3ccc(F)cc3)C12C#N (configuration not stated)	-7%	4.5µM*	-9%	0%	-4%
Cc1ccccc1CN1CCN(C(=O)c2cccc3ccccc23)CC1	13%	23%	25µM*	2%	6%
O=C(O)C1C2C=CC(O2)C1C(=O)NCc1ccc(Cl)cc1 (configuration not stated)	-4%	35µM*	16%	4%	-2%
Cn1c(=O)c2c(-c3ccccc3Cl)n(-c3cc(Cl)ccc3O)cc2n(C)c1=O	-5%	.	.	.	.
O=c1c2cc(F)ccc2sn1-c1ccccc1Cl	11µM*	?	-9%	.	.
SMILES	TbPYK inhibitor	RE007 growth inh	AMA1-RON2 inh	SARS PLpro yeast	LmPK inh
CC1(C)CC(=O)C(C=Nc2ccccc2Sc2ccccc2)=C(O)C1	-6%	20µM*	12%	3%	4%
Cc1cc(C)nc(Nc2ccc(N3CCCC3)cc2)n1	-20%	9%	32µM*	3%	-10%
O=C1Nc2cc(Cl)ccc2Oc2cc(Oc3ccccc3)ccc21	1%	.	.	.	.
O=C1NC(=O)N(c2ccccc2)C(=O)/C1=C/C=C/c1ccco1	?	27%	-2%	-1%	8%
Cc1cc(C)c2c(=O)n(CC(=O)Nc3ccc(Br)c(C)c3)sc2n1	8.9µM*	?	21%	-5%	-22%
CN(C)c1ccc2c(c1)C(=NO)c1ccccc1-2	-8%	-26%	25µM*	.	.
O=C(CCN1Cc2ccccc2C1)c1ccc2c(c1)OCCO2	?	?	3%	-49%	0%
O=C(/C=C/c1cccs1)N1CCCCC1	-7%	6%	-1%	1%	?
CC(c1ccccc1)n1c(-c2ccccc2F)n[nH]c1=S (configuration not stated)	?	5%	26%	17%	?
CCCOc1ccc(N2C(=O)CC(SCCN)C2=O)cc1 (configuration not stated)	-14%	7.9µM*	3.5µM*	-28%	-22%
Cc1ccc(N2C(=O)CC(N3CCN(c4ccc(F)cc4)CC3)C2=O)c(C)c1 (configuration not stated)	-2%	-24%	-6%	-6%	1%
CC(C)Cn1c(-c2ccc(Br)o2)n[nH]c1=S	4µM*	-2%	36%	21%	?
COc1ccc(-c2n[nH]c(=S)n2Cc2ccco2)cc1	?	5%	21%	2%	?
C=CCn1c(-c2csc3c2CCC(C)C3)n[nH]c1=S (configuration not stated)	?	2%	29%[11.6 µM]	23%	?
COc1ccc(CN(C)c2ncnc3sccc23)c(OC)c1OC	4%	43%	2%	2%	0%
CC[C@@]1(c2ccccc2)NC(=O)N(C)C1=O	3%	.	.	.	.
CCCCc1nc2c(c3c1C[C@H](C)OC3)CN(C(=O)NCCCC(=O)OCC)CC2	.	.	.	.	-16%[11.5 µM]
COC(=O)N1C2=C(c3ccccc3[C@@H]1CC(=O)Nc1ccc3cc4ccccc4cc3c1)[C@@H]1C(=O)N(c3ccccc3)C(=O)[C@@H]1[C@H](C)C2	.	.	.	.	-3%[11.5 µM]
Cc1ccc(Cn2c(=O)sc3ccccc3c2=O)cc1	1%	-6%	7%	-3%	6%
O=c1c2ccccc2sn1-c1ccc(F)cc1	8.9µM*	5.6µM*	4%	3%	.
CCOC(=O)N=S(N)(=O)c1ccccc1 (configuration not stated)	7%	-15%	0%	.	3%
CCOc1ccc(-n2c(-c3ccco3)n[nH]c2=S)cc1	?	4%	-6%	6%	?
CC(C)C[C@@H](CNCC(=O)[C@H](CC(C)C)NC(=O)c1[nH]cnc1C(=O)N[C@H](CN)CC(C)C)NC(=O)c1nc[nH]c1C(=O)N[C@@H](Cc1ccccc1)C(=O)O	-12%	5%	99%	.	.
O=C(Nc1ccc(/C=C/c2ccc(NC(=O)c3cc(S(=O)(=O)O)c4cccnc4c3O)cc2S(=O)(=O)O)c(S(=O)(=O)O)c1)c1cc(S(=O)(=O)O)c2cccnc2c1O	10%	.	.	.	.
O=C(O)CSc1nnc2c(n1)[nH]c1ccccc12	6%	36%	10%	-4%	28µM*
O=C(c1ccco1)n1c(=S)nc2ccccn21	-19%	-4%	26%	-5%	14µM*
Cc1ccc(O)c(C(=O)c2cnn(C(=O)Cc3csc(C)n3)c2)c1	-5%	25µM*	41%	-4%	-1%

Screens: PubChem, National Center for Advancing Translational Sciences (NCATS)
